In assay [1] the target is Progesterone receptor (Homo sapiens) (UniProt P06401). The experiment in a line: qHTS assay to identify small molecule agonists of the progesterone receptor (PR) signaling pathway (AID 1346784; calls by dose curve; note: nearly all actives have a fitted effect of over 30% in size). The method in brief: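 Cells (PR-UAS-bla HEK 293T, GripTite) were plated in assay medium containing 2% charcoal-stripped FBS and incubated 6 hr. Test compounds in DMSO were added for 16 hr at 37C. FRET substrate was then loaded for 2 hr at room temperature before fluorescence reading.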
Chain of Progesterone receptor (Homo sapiens) (P06401 whole entry, looked up): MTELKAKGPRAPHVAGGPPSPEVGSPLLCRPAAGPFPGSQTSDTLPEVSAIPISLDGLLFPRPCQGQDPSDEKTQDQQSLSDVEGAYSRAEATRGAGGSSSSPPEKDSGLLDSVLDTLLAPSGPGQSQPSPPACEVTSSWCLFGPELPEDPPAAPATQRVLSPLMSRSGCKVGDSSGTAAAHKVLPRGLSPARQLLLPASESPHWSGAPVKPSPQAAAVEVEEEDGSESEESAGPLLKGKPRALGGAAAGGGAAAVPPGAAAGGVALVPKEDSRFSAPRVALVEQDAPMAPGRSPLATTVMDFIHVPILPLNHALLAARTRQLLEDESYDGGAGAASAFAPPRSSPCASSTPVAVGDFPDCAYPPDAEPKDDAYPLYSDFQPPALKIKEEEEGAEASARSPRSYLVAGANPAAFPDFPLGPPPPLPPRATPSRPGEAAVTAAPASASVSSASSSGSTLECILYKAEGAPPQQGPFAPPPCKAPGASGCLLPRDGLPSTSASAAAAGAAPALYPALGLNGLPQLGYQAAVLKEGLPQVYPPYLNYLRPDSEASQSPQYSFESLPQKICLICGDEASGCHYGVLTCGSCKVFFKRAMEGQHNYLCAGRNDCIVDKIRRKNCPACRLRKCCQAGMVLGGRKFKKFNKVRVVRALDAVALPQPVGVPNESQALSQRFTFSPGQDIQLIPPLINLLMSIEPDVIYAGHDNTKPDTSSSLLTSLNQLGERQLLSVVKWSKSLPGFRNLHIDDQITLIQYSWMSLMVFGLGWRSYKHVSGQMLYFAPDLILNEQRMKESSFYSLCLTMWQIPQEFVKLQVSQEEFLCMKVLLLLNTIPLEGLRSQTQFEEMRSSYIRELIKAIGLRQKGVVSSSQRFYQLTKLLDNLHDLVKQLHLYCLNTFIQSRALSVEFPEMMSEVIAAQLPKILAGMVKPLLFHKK
A general note: qHTS replaces the single test concentration by a dilution series.

For assay [2] the target is unchanged. The experiment in a line: qHTS assay to identify small molecule antagonists of the progesterone receptor (PR) signaling pathway (AID 1346795; active = well fitted inhibition curve with a large enough effect in the signal ratio in the repeat runs, not every such curve was filed as active; the % refers to the signal ratio). The gist of the method: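 Antagonist mode: compounds tested against 1 nM (final) promegestone stimulation in HEK293T cells expressing PR-UAS-bla reporter, 16 hr at 37C, 5% CO2; beta-lactamase activity detected via B/G FRET substrate after 2 hr at room temperature.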

A short description of assay [3]: qHTS assay to identify small molecule antagonists of the progesterone receptor (PR) signaling pathway - cell viability counter screen (AID 1346798). Note: series mostly up to about 92 µM; nearly all actives have a fitted effect of over 50% in size. The gist of the method:
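Counter screen for cytotoxicity: viability of PR-UAS-bla HEK293T cells was measured with CellTiter-Glo luminescence following 16 hr compound exposure in the presence of R5020.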

Assay [4] in a line: qHTS assay to identify small molecule agonists of the progesterone receptor (PR) signaling pathway - cell viability counter screen (AID 1346799; calls by dose curve; note: nearly all actives have a fitted effect of over 45% in size). The method in brief:
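Cells (PR-UAS-bla HEK293T) are plated at 3,000/well in 2% charcoal-stripped FBS medium, rested 6 hr, dosed and incubated 16 hr at 37C. CellTiter-Glo is then added and luminescence measured after 30 min at room temperature.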

Assay [5] in a line: qHTS assay to identify small molecule antagonists of the TGF-beta/Smad signaling pathway - cell viability counter screen (AID 1346824). Note: nearly all actives have a fitted effect of over 50% in size. The gist of the method: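 SBE-bla HEK 293T cells, incubated overnight, then compound plus 0.25 ng/mL TGF-beta1 (stock added) for 5 hr at 37 C. Viability was read in the same wells by CellTiter-Glo luminescence after 30 min at room temperature.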

Assay [6] in a line: qHTS assay to identify small molecule agonists of the TGF-beta/Smad signaling pathway (AID 1346859; active = well fitted activation curve with a large enough effect in the signal ratio in the repeat runs, not every such curve was filed as active; the % refers to the signal ratio; note: series mostly up to about 77 µM). The method in brief:
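Reporter line: HEK 293T with stably integrated SBE-controlled beta-lactamase. Compound exposure lasts 5 hr at 37 C and 5% CO2; substrate loading follows for 2 hr at room temperature, with emission read at 460 and 530 nm.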

Assay [7] can be described thus: Caspase-3/7 induction in HepG2 cells by small molecules, qHTS assay (AID 1346978). Note: nearly all actives have a fitted effect of over 15% in size. The gist of the method: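 Wild-type HepG2 cells, 2,000/well, settled 5 hr at 37 C and 5% CO2, then compound-treated for 17 hr; caspase-3/7 activity read by luminescent Caspase-Glo 3/7 after 30 min at room temperature.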
Assay [8] can be described thus: Caspase-3/7 induction in CHO-K1 cells by small molecules, qHTS cell viability counter screen (AID 1346979). Note: nearly all actives have a fitted effect of over 35% in size. The gist of the method: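 Cytotoxicity counter screen run in parallel with the caspase-3/7 assay: CHO-K1 cells, 16hr compound treatment at 37C, then CellTiter-Fluor for 1hr before fluorescence reading.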
Assay [9] is described as follows: Caspase-3/7 induction in CHO-K1 cells by small molecules, qHTS assay (AID 1346980). Note: nearly all actives have a fitted effect of over 15% in size. The gist of the method: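 Wild-type CHO-K1 cells exposed to compounds for 17hr at 37 C, 5% CO2. Caspase-3/7 activity then measured by Caspase-Glo 3/7 luminescence after 30min at room temperature.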
Assay [10] addresses Nuclear receptor subfamily 1 group I member 2 (Homo sapiens) (UniProt O75469). Kind of assay: Human pregnane X receptor (PXR) small molecule agonists, qHTS assay (AID 1346982). Note: nearly all actives have a fitted effect of over 35% in size. The gist of the method: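 Luciferase signal from ONE-Glo (30 min, room temperature) measured activation of hPXR-driven CYP3A4 reporter expression in PXR-Luc HepG2 cells treated with compounds for 24 hr at 37 C.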

Assay [11] has as its target Nuclear receptor subfamily 1 group I member 2 (Rattus norvegicus) (UniProt Q9R1A7). Kind of assay: Rat pregnane X receptor (rPXR) activation by small molecules, qHTS assay (AID 1346983). Note: nearly all actives have a fitted effect of over 20% in size. To be noted: rPXR luciferase reporter cells, One-Glo luminescence, 24 h; max activation: hits give high values. The method in brief: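 Cell-based rPXR activation assay: rPXR cells, 2,000 per well, rested 5hr at 37 C, then exposed to compounds in DMSO for 24 hr at 37 C. Luciferase activity read by One-Glo luminescence after 30 min at room temperature.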

In assay [12] the target is Nuclear receptor subfamily 1 group I member 2 (Homo sapiens) (UniProt O75469). Kind of assay: CYP3A4 induction through human pregnane X receptor (PXR) by small molecules, qHTS assay (AID 1346984). Note: nearly all actives have a fitted effect of over 40% in size. The gist of the method:
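Luminescence readout: luciferase signal after One-Glo (30 min, room temperature), following 3 h at 37C with 3uM final Luciferin-IPA P450 substrate. Cells were DPX-2 (HepG2, PXR/CYP3A4-luc co-transfected) dosed for 24 h.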

The target is the same in assay [13]. The experiment in a line: Human pregnane X receptor (PXR) activation by small molecules, qHTS assay (AID 1346985). Note: nearly all actives have a fitted effect of over 40% in size. The gist of the method:
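DPX-2 cells (HepG2 co-transfected with a PXR response element and a CYP3A4-promoter luciferase construct) were seeded at 2,000 per well, rested 5 hr at 37C, then exposed to DMSO-dissolved compounds for 24 hr. Activation was read as luciferase luminescence.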

For assay [14], the target named is Acetylcholinesterase (Homo sapiens) (UniProt P22303). Kind of assay: Acetylcholinesterase (AChE) small molecule antagonists: colormetric cell-based qHTS assay (AID 1347395; calls by dose curve; note: nearly all actives have a fitted effect of over 30% in size; note: potency is the fitted concentration of half-maximal effect). The gist of the method:
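Cells (SH-SY5Y, 2,000 per well) are seeded and left overnight at 37 C. Compound is added for 30 min, then DTNB and acetylthiocholine for a further 90 min at 37 C before absorbance-based thiocholine detection.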

Assay [15] has the same target. The experiment in a line: Acetylcholinesterase (AChE) small molecule antagonists: enzyme-based qHTS assay (AID 1347397; calls by dose curve; note: nearly all actives have a fitted effect of over 55% in size; note: potency is the fitted concentration of half-maximal effect). The settings on record: Potency: AChE enzyme activity inhibition. The method in brief: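 Recombinant human AChE (50 mU/mL) preincubated with compound 30 min at room temperature; acetylthiocholine plus DTNB then added, and thiocholine formation read colorimetrically after 10 min at room temperature. DMSO served as vehicle control.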

Assay [16] can be described thus: Human pregnane X receptor (PXR) small molecule agonists, qHTS cell viability counter screen (AID 1346977). Note: nearly all actives have a fitted effect of over 50% in size. The method in brief: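 Cytotoxicity counter screen run in the same wells as the PXR luciferase assay, using PXR-Luc HepG2 cells in charcoal-stripped serum medium. Viability: CellTiter-Fluor fluorescence after 24hr compound treatment.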
Assay [17] concerns the target Thyrotropin-releasing hormone receptor (Homo sapiens) (UniProt P34981). The experiment in a line: qHTS assay to identify small molecule antagonists of the thyrotropin-releasing hormone receptor (TRHR) signaling pathway (AID 1346877; active = well fitted inhibition curve with a large enough effect in the repeat runs, not every such curve was filed as active; note: series mostly up to about 51 µM). The gist of the method: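 Intracellular calcium fluorescence, read kinetically every second over 3 min, reports TRH-evoked signalling in HEK293 cells carrying TRHR. Test compounds were added 5 min ahead of a 1 nM TRH challenge.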

For assay [18] the target is unchanged. Kind of assay: qHTS assay to identify small molecule agonists of the thyrotropin-releasing hormone receptor (TRHR) signaling pathway (AID 1346891; calls by dose curve;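 note: HEK293 cells expressing TRHR with calcium dye readout; series mostly up to about 58 µM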). The method in brief: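 Cells: TRHR-Hek293, seeded and incubated 18 h. Dye loading: 2 h at 37 °C. Compound added from DMSO stock by pin tool. Read-out: kinetic calcium fluorescence over 3 min.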
Assay [19] can be described thus: Caspase-3/7 induction in HepG2 cells by small molecules, qHTS cell viability counter screen (AID 1346981). Note: series mostly up to about 92 µM; nearly all actives have a fitted effect of over 30% in size. The method in brief: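 HepG2, WT, 2,000 cells/well; 5 hr pre-incubation 37 C/5% CO2; compound pin-transferred from DMSO; 16 hr exposure; CellTiter-Fluor, 1 hr; fluorescence read.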
Assay [20] is described as follows: qHTS assay to identify small molecule agonists of the TGF-beta/Smad signaling pathway - cell viability counter screen (AID 1346829). Note: top concentration of the series differs between compounds; nearly all actives have a fitted effect of over 45% in size. The gist of the method: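 Compound-treated SBE-bla HEK 293T cells (5 hr, 37 C) were assessed for viability with CellTiter-Glo in parallel with the reporter read.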

Results on nine molecules are retold here after PubChem BioAssay (Tox21).

Unmarked numbers belong to inactive results. Inconclusive results are not listed. Active and inactive are the calls of the source. Unless noted, calls come from the whole dose curve; as a rule, active = well fitted curve in the direction sought with a large enough effect in the repeat runs; inconclusive = weak or mixed curves; inactive = no such curve, though single readings can be large; an effect the other way counts as inactive or inconclusive.
% is set by controls: 0 for no effect and ±100 for the full control effect.

Chain of Thyrotropin-releasing hormone receptor (Homo sapiens) (P34981 whole entry, looked up): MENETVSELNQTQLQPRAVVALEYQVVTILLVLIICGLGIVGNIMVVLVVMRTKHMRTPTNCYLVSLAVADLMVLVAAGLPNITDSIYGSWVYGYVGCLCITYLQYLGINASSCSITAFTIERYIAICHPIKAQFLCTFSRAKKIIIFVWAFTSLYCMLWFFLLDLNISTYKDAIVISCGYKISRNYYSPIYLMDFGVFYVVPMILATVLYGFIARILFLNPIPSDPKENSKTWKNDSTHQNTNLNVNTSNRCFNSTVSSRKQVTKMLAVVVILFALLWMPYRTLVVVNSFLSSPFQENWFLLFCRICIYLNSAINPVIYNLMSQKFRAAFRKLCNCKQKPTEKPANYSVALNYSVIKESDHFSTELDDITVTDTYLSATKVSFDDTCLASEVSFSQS
Chain of Nuclear receptor subfamily 1 group I member 2 (Homo sapiens) (O75469 whole entry, looked up): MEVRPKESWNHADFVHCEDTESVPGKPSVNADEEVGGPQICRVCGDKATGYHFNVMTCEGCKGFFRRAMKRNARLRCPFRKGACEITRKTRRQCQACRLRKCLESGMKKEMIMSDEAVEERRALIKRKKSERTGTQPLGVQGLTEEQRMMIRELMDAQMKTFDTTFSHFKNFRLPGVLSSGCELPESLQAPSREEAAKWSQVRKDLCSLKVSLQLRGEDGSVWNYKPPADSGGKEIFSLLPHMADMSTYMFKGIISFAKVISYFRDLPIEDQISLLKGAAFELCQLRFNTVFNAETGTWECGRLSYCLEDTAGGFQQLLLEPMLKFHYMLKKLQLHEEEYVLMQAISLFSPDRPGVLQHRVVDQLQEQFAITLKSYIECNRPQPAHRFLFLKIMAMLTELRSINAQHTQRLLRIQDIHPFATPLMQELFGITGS
Chain of Nuclear receptor subfamily 1 group I member 2 (Rattus norvegicus) (Q9R1A7 whole entry, looked up): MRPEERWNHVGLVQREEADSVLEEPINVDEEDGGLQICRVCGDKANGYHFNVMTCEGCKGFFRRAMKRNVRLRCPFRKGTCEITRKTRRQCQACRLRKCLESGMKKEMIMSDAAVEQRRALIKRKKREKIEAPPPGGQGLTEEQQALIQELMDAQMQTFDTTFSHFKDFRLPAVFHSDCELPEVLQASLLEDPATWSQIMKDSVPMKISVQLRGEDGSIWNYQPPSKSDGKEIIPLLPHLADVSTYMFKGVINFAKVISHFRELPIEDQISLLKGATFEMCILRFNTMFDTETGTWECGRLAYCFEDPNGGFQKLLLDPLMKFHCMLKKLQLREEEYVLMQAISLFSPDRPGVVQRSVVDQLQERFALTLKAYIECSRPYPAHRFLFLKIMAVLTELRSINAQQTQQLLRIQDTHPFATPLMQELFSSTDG
Chain of Acetylcholinesterase (Homo sapiens) (P22303 whole entry, looked up): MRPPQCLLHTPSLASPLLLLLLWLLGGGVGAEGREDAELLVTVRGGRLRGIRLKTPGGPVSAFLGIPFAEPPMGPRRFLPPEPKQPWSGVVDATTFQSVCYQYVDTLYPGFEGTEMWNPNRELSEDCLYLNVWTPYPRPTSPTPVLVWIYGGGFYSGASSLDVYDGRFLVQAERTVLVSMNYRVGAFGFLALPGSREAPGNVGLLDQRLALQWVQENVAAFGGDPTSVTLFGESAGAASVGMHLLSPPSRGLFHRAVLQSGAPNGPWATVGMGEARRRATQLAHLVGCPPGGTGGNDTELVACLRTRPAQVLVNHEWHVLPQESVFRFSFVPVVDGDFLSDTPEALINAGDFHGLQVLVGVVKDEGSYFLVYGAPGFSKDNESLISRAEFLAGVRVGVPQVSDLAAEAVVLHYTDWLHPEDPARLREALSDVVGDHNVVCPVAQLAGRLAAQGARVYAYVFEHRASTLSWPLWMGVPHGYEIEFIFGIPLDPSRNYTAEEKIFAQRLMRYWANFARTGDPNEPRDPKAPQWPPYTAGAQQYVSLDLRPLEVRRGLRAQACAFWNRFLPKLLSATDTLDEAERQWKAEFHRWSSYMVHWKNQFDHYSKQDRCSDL

In the case of `CC(C)(C)NCC(O)c1cc(Cl)c(N)c(Cl)c1` (stereo not given), the Potency entry in assay [1], in assay [2], in assay [3], in [4], in [5] and in assay [7] was “inactive” throughout. In addition, the Potency result in assay [8], in assay [9], in [10], in [12], in assay [13] and in assay [14] was “inactive” each time. Also, in assay [15], the Potency entry is “inactive”. Moreover, in [6], the call was inactive. Also, the max activation in assay [11] was -2.23%.
With `O=C1OC(c2ccc(O)c(S(=O)(=O)O)c2)(c2ccc(O)c(S(=O)(=O)O)c2)c2c(Br)c(Br)c(Br)c(Br)c21`, the Potency entry in assay [1], in assay [2], in [3], in [4], in assay [5] and in assay [16] was “inactive” each time. For the same molecule, the Potency result in [7], in [8], in assay [9], in assay [10], in assay [12] and in assay [13] was “inactive” each time. In addition, the Potency result in assay [14] and in [15] was “inactive” in each case. In addition, the molecule was called inactive in [6]. The max activation in [11] is -0.923%.
For the molecule `[O]=[Cd]`, the Potency result in [1], in [2], in assay [3], in assay [4], in [5] and in [16] was “inactive” in each case. In addition, the Potency result in assay [7], in [8], in [9], in assay [19], in assay [10] and in [12] was “inactive” in each case. Moreover, the Potency result in assay [13] and in assay [15] was “inactive” in each case. The molecule was called inactive in assay [6], in assay [17] and in assay [18]. Moreover, the max activation in assay [11] was 0.414%.
For the molecule `CC(C(=O)c1ccccc1)N(C)C` (stereo not given), the Potency result in [1], in assay [2], in assay [3], in assay [4], in assay [5] and in [16] was “inactive” throughout. The Potency result in [7], in [8], in assay [9], in assay [19], in assay [10] and in assay [14] was “inactive” throughout. In addition, the Potency result in [15] was “inactive”. In addition, the outcome in assay [20] and in assay [6] was inactive.
As for `Nc1ccccc1Cl`, the Potency entry in [1], in assay [2], in [3], in assay [4], in assay [5] and in [16] was “inactive” each time. Further, the Potency entry in assay [7], in [8], in assay [9], in [19], in [10] and in assay [15] was “inactive” each time. The outcome in assay [20] and in assay [6] was inactive.
Take `O=C(N[C@H]1CN2CCC1CC2)c1cc2ccoc2cn1`: the Potency entry in assay [1], in assay [2], in assay [3], in assay [4], in assay [5] and in [16] was “inactive” in each case. Moreover, the Potency result in assay [7], in assay [8], in assay [9], in assay [10] and in [15] was “inactive” throughout. For the same molecule, the molecule was classed as inactive in assay [20], in assay [6], in assay [17] and in assay [18].
Take `C[C@@H]1CN(C2CCC(C#N)(c3ccc(F)cc3)CC2)CC[C@]1(C(=O)O)c1ccccc1` (stereo not given in full): the Potency result in assay [1], in assay [2], in [3], in assay [4], in assay [5] and in assay [16] was “inactive” each time. Besides, the Potency result in assay [7], in assay [8], in assay [9], in assay [19], in [10] and in assay [12] was “inactive” throughout. In addition, the Potency result in assay [13] and in assay [15] was “inactive” throughout. Besides, the result in assay [20] and in assay [6] was inactive. Also, the max activation in [11] is -1.37%.
Turning to `CNC(=O)Oc1ccc(N(C)C)c(C)c1`, the Potency result in [1], in assay [2], in assay [3], in assay [4], in [5] and in assay [16] was “inactive” in each case. Moreover, the Potency result in assay [7], in assay [8] and in assay [9] was “inactive” each time. Further, the molecule was classed as inactive in [20], in assay [6], in assay [17] and in assay [18]. Besides, the Potency was 5.64 µM (active) in assay [14] and 6.33 µM (active) in assay [15].
`CCCSC(=O)Cl`: the Potency entry in [1], in [2], in assay [3], in assay [4], in [5] and in assay [16] was “inactive” each time. Moreover, the Potency entry in assay [7], in assay [8], in assay [9], in assay [19], in assay [10] and in assay [14] was “inactive” throughout. In [15], the Potency result is “inactive”. The outcome in assay [20] and in assay [6] was inactive.
